Among the data in PubChem BioAssay (NCI) are growth inhibition values, retold here.

Each structure is given as a SMILES string. The panel holds about 79,000 compounds, 15% with a hit somewhere; the sample as a whole holds those more often. Values without a mark were called inactive. The source made the active and inactive calls. No stated cut-off is given here; in the data, active means growth inhibition above about 70%; inactive means the rest.

Experiment [1] can be described thus: NCI Yeast Anticancer Drug Screen. Data for the rad50 strain (AID 155).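 Further: 0% = growth of vehicle-only cultures of the same strain.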 The conditions noted are these: S. cerevisiae rad50 strain growth inhibition, hits give high values. The method in brief:
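Genetically altered yeast (DNA repair pathway); compound treatment; growth inhibition vs vehicle ctrl.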

Experiment [2] can be described thus: NCI Yeast Anticancer Drug Screen. Data for the mec2-1 strain (AID 157). The note with it: S. cerevisiae mec2-1 strain, hits give high values. The method in brief:
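Yeast mec2-1 mutant treated with compound. Readout: growth inhibition vs vehicle controls.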

Experiment [3] in a line: NCI Yeast Anticancer Drug Screen. Data for the sgs1 mgt1 strain (AID 161).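 Further: 0% = growth of cultures given vehicle only.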 The note with it: S. cerevisiae sgs1 mgt1 strain, hits give high values. The method in brief: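 Test agents were incubated with a DNA-repair-mutant yeast strain. Growth was then read and compared against vehicle-treated controls.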
Experiment [4] can be described thus: NCI Yeast Anticancer Drug Screen. Data for the cln2 rad14 strain (AID 165).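 Further: 0% = growth equal to vehicle treated cultures.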 The note with it: S. cerevisiae cln2 rad14 strain, hits give high values. The method in brief: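 cln2 rad14 yeast strain; compound exposure; growth inhibition read vs vehicle controls.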
A short description of experiment [5]: NCI Yeast Anticancer Drug Screen. Data for the bub3 strain (AID 167). The conditions noted are these: S. cerevisiae bub3 mutant strain, hits give high values. The method in brief:
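Yeast carrying a defined mutation is treated with each compound, and growth is compared with that of vehicle-exposed cells to give inhibition.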

Experiment [6] in a line: NCI Yeast Anticancer Drug Screen. Data for the mlh1 rad18 strain (AID 175). The note with it: S. cerevisiae mlh1 rad18 strain growth inhibition, hits give high values. An outline of the steps:
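Yeast w/ defined DNA-repair lesions; compound exposure; growth vs vehicle controls → % inhibition.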

The mark [7] stands for this setting: at 5.0 µM (retest, dose inferred, filed as 0.5).
[8] abbreviates: at 50.0 µM (retest, dose inferred, filed as 5.0).

With `Cc1ccc(NCCN(C)C)c2c(=O)c3ccc(O)cc3sc12`, the growth inhibition in experiment [1] (setting [7]) is 56%; in experiment [1] (setting [8]) it was 96% (active); in experiment [1] (at 50.0 µM), 98.5% (active); in experiment [2] (setting [7]), -3%; in experiment [2] (setting [8]) it was 82% (active); in experiment [2] (at 50.0 µM) it was 98.9% (active). For the same compound, the growth inhibition in experiment [3] (setting [7]) was -1%; in experiment [3] (setting [8]), 88% (active); in experiment [3] (at 50.0 µM) it was 93% (active); in experiment [4] (setting [7]), -3%; in experiment [4] (setting [8]), 85% (active); in experiment [4] (at 50.0 µM) it was 63.5%. Also, the growth inhibition in experiment [5] (setting [7]) was -1%; in experiment [5] (setting [8]), 84% (active); in experiment [5] (at 50.0 µM), 98.2% (active); in experiment [6] (setting [7]), 5%; in experiment [6] (setting [8]) it was 94% (active); in experiment [6] (at 50.0 µM), 99.2% (active).
On to `COc1ccc(CN2CCCN(Cc3ccc(OC)cc3OC)C2c2cc(Cl)cc(Cl)c2O)c(OC)c1`, for which the growth inhibition in experiment [1] (setting [7]) is 10%; in experiment [1] (setting [8]) it was 52%; in experiment [1] (at 50.0 µM), 73.8% (active); in experiment [2] (setting [7]), 16%; in experiment [2] (setting [8]) it was 93% (active); in experiment [2] (at 50.0 µM) it was 33.3%. The growth inhibition in experiment [3] (setting [7]) was -10%; in experiment [3] (setting [8]), 75% (active); in experiment [3] (at 50.0 µM), 76.2% (active); in experiment [4] (setting [7]), -2%; in experiment [4] (setting [8]), 35%; in experiment [4] (at 50.0 µM) it was 30.9%. For the same compound, the growth inhibition in experiment [5] (setting [7]) is 3%; in experiment [5] (setting [8]) it was 79% (active); in experiment [5] (at 50.0 µM), 3.9%; in experiment [6] (setting [7]), 27%; in experiment [6] (setting [8]), 94% (active); in experiment [6] (at 50.0 µM) it was 61.4%.
With `Clc1ccc(OCC2CO2)c(Cl)c1` (stereo not drawn), the growth inhibition in experiment [1] (setting [7]) is 43%; in experiment [1] (setting [8]), 93% (active); in experiment [1] (at 50.0 µM) it was 96.6% (active); in experiment [2] (setting [7]), -17%; in experiment [2] (setting [8]), 40%; in experiment [2] (at 50.0 µM) it was 91.5% (active). Moreover, the growth inhibition in experiment [3] (setting [7]) was 40%; in experiment [3] (setting [8]) it was 82% (active); in experiment [3] (at 50.0 µM), 92.2% (active); in experiment [4] (setting [7]), 5%; in experiment [4] (setting [8]) it was 40%; in experiment [4] (at 50.0 µM), 86.5% (active). In addition, the growth inhibition in experiment [5] (setting [7]) was 6%; in experiment [5] (setting [8]), -7%; in experiment [5] (at 50.0 µM), 14.9%; in experiment [6] (setting [7]), 16%; in experiment [6] (setting [8]) it was 84% (active); in experiment [6] (at 50.0 µM), 96.8% (active).
Take `Cc1cccc2c(C(=O)CBr)cc(-c3ccc(Cl)cc3)nc12`: the growth inhibition in experiment [1] (setting [7]) was 54%; in experiment [1] (setting [8]), 91% (active); in experiment [1] (at 50.0 µM), 95.7% (active); in experiment [2] (setting [7]), 89% (active); in experiment [2] (setting [8]) it was 93% (active); in experiment [2] (at 50.0 µM) it was 95.3% (active). Further, the growth inhibition in experiment [3] (setting [7]) was 96% (active); in experiment [3] (setting [8]) it was 91% (active); in experiment [3] (at 50.0 µM) it was 95.2% (active); in experiment [4] (setting [7]) it was 36%; in experiment [4] (setting [8]), 85% (active); in experiment [4] (at 50.0 µM), 85.8% (active). The growth inhibition was 74% (active) in experiment [5] (setting [7]); 92% (active) in experiment [5] (setting [8]); 95% (active) in experiment [5] (at 50.0 µM); 88% (active) in experiment [6] (setting [7]); 90% (active) in experiment [6] (setting [8]); 95.5% (active) in experiment [6] (at 50.0 µM).
`COc1ccc(/C(=N/NC(N)=O)C(c2ccc(OC)cc2)C2C(=O)Oc3ccccc32)cc1` (stereo not drawn): the growth inhibition was -7% in experiment [1] (setting [7]); 88% (active) in experiment [1] (setting [8]); 98.2% (active) in experiment [1] (at 50.0 µM); -59% in experiment [2] (setting [7]); 96% (active) in experiment [2] (setting [8]); 99% (active) in experiment [2] (at 50.0 µM). Further, the growth inhibition is -4% in experiment [3] (setting [7]); 86% (active) in experiment [3] (setting [8]); 98.6% (active) in experiment [3] (at 50.0 µM); 0% in experiment [4] (setting [7]); 77% (active) in experiment [4] (setting [8]); 88.8% (active) in experiment [4] (at 50.0 µM). In addition, the growth inhibition in experiment [5] (setting [7]) is 0%; in experiment [5] (setting [8]), 83% (active); in experiment [5] (at 50.0 µM) it was 99.2% (active); in experiment [6] (setting [7]), -2%; in experiment [6] (setting [8]), 95% (active); in experiment [6] (at 50.0 µM), 98.4% (active).
In the case of `COC(=O)/C=C(\C)Nc1ccc(Cc2ccc(Cl)cc2)cc1`, the growth inhibition was 7% in experiment [1] (setting [7]); 98% (active) in experiment [1] (setting [8]); 98.3% (active) in experiment [1] (at 50.0 µM); -3% in experiment [2] (setting [7]); 99% (active) in experiment [2] (setting [8]); 97.8% (active) in experiment [2] (at 50.0 µM). The growth inhibition is 7% in experiment [3] (setting [7]); 99% (active) in experiment [3] (setting [8]); 97.2% (active) in experiment [3] (at 50.0 µM); 1% in experiment [4] (setting [7]); 99% (active) in experiment [4] (setting [8]); 97.5% (active) in experiment [4] (at 50.0 µM). The growth inhibition in experiment [5] (setting [7]) is -3%; in experiment [5] (setting [8]) it was 98% (active); in experiment [5] (at 50.0 µM) it was 97.5% (active); in experiment [6] (setting [7]) it was 9%; in experiment [6] (setting [8]) it was 99% (active); in experiment [6] (at 50.0 µM), 98.2% (active).
